Results: PubChem BioAssay AID1159580 (chemical genetic matrix, 2015)
The whole screen tested about 5,500 compounds, of which about 2,000 (36%) were called active. About 18% were inconclusive and are not listed. No stated cut-off is given here; in the data, active means normalized growth mostly below about 0.91 (no sharp cut-off); inconclusive means no clear call, values can overlap the other calls; inactive means mostly above about 0.92. The list shows a part of the results.

Test: chemical genetic growth profiling, strain panel (AID 1159580);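 further: tested at 20 µM; growth read once vehicle control cultures reached saturation at 30 °C; 1 = growth at the plate median or of vehicle wells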
Details: S. cerevisiae deletion strains, growth OD

Measured: normalized growth

N#Cc1c(N)sc2c1CCCCC2
inactive: locus YAL013W, strain DEP1, stronger effect = lower value 0.959 | locus YBR229C, strain ROT2, stronger effect = lower value 0.951 | locus YCL061C, strain MRC1, stronger effect = lower value 0.945 | locus YDL101C, strain DUN1, stronger effect = lower value 0.971 | locus YDR150W, strain NUM1, stronger effect = lower value 1.02 | locus YGR078C, strain PAC10, stronger effect = lower value 0.961 | locus YHR087W, strain rtc3, stronger effect = lower value 0.975 | locus YJL187C, strain SWE1, stronger effect = lower value 0.963 | locus YJR043C, strain POL32, stronger effect = lower value 0.992 | locus YJR075W, strain HOC1, stronger effect = lower value 0.945 | locus YLR039C, strain RIC1, stronger effect = lower value 0.96 | locus YLR058C, strain SHM2 (second series), stronger effect = lower value 0.956 | locus YLR262C, strain YPT6, stronger effect = lower value 0.955 | locus YML094W, strain GIM5, stronger effect = lower value 0.878 | locus YMR219W, strain ESC1, stronger effect = lower value 0.95 | locus YMR263W, strain SAP30, stronger effect = lower value 0.984 | locus YNL153C, strain GIM3, stronger effect = lower value 0.953 | locus YNL298W, strain CLA4 (second series), stronger effect = lower value 0.944 | locus YNL322C, strain KRE1, stronger effect = lower value 0.964 | locus YNR030W, strain Alg12, stronger effect = lower value 0.895 | locus YPL055C, strain LGE1, stronger effect = lower value 0.97
active: locus YEL061C, strain CIN8, stronger effect = lower value 0.903 | locus YHR030C, strain SLT2, stronger effect = lower value 0.616 | locus YKL190W, strain CNB1, stronger effect = lower value 0.927 | locus YLR085C, strain ARP6, stronger effect = lower value 0.714 | locus YMR307W, strain GAS1, stronger effect = lower value 0.662 | locus YPL241C, strain CIN2, stronger effect = lower value 0.846 | locus YPR135W, strain CTF4, stronger effect = lower value 0.498
